Out of some 2,400 compounds screened, about 40 (2%) were called active. A selection follows. A number with no mark means an inactive call. Rule as the data show it: active = activation above about 37%; inactive = the rest.
biological target: Trace amine-associated receptor 1 (Homo sapiens) (UniProt Q96RJ0); assay: TAAR1 activation by candidate antagonists – cell-based, fluorescence, counter-screen for TAAR1 antagonist project (AID 651955); details: hTAAR1 cell line, agonist mode, at 3 µM, stronger effect = higher value;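 also: CHO cells stably expressing TAAR1 with calcium dye readout; 0% = DMSO vehicle and 100% = full agonist response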
Sequence (Q96RJ0 whole entry, looked up): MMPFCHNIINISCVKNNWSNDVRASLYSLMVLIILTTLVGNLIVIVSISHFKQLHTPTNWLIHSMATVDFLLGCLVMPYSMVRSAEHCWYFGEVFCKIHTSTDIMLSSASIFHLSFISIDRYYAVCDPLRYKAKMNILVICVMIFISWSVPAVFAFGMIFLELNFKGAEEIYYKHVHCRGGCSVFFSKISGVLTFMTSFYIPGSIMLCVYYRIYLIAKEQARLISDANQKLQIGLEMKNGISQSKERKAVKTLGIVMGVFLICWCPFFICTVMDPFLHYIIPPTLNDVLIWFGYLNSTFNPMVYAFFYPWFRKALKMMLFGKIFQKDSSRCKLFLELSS

| Structure (SMILES) | activation |
| --- | --- |
| COc1ccc(/C=C/C(=O)Nc2ccc(C34CC5CC(CC(O)(C5)C3)C4)cc2)cc1OC | 11.1% |
| COC(=O)Cc1nnn2c1[C@H](C)[C@H](c1ccccc1Br)OCC2 | 7.69% |
| Cn1c(C(=O)NCCc2ccsc2)cc2c(=O)n(C)c3ccccc3c21 | 4.37% |
| CCN=C1SC(CC(=O)Nc2ccc(C)cc2)C(=O)N1CC (configuration not stated) | 12.6% |
| CCC(=O)Oc1cccc(C(=O)Nc2ccc(-c3nnc(-c4ccco4)o3)cc2)c1 | 3.83% |
| COc1ccc(S(=O)(=O)N2CCCC(C(=O)Nc3ccc(NC(=O)c4ccccn4)cc3)C2)cc1 (configuration not stated) | 11% |
| COc1ccc(C2=NOC(Cn3nc(C(=O)NCc4ccc5c(c4)OCO5)cc3-c3ccccc3)C2)cc1 (configuration not stated) | 6.17% |
| O=C(Oc1ccc(-c2nnco2)cc1)c1ccc(F)c(S(=O)(=O)N2CCOCC2)c1 | 14.6% |
| COC(=O)Cc1nnn2c1[C@H](C)[C@H](c1ccccc1[N+](=O)[O-])OCC2 | 1.8% |
| O=S(=O)(c1cccs1)N1CCCc2nc(-c3ccc(Br)cc3)ccc21 | 0.43% |
| Cc1cccc(NC(=O)c2nc[nH]c2C(=O)NCC(=O)OCc2ccccc2)c1 | 3.94% |
| COc1ccc(-c2cc(C(=O)Nc3ccccc3O)c3ccccc3n2)cc1 | 16.7% |
| Cc1nn(-c2ccccc2)c(C)c1NC(=O)COC(=O)c1cc(Cl)ccc1O | 10.5% |
| Oc1ccc(/C=N/Nc2nc(-c3ccccc3F)nc3ccccc23)c(O)c1 | 9.34% |
| COc1ccc(OC)c2[nH]c(=O)c(CCNC(=O)C(=O)c3c[nH]c4ccccc34)cc12 | 10.8% |
| COc1ccc(S(=O)(=O)N(CC(=O)NCc2ccco2)c2ccc(F)cc2)cc1 | 7.31% |
| O=c1[nH]c(CSc2ncc(-c3ccc(F)cc3)n2Cc2ccco2)nc2ccccc12 | 17.5% |
| O=C(COC(=O)c1c2c(nc3ccccc13)CCCC2)c1ccc(Br)s1 | 0.2% |
| CSC(=S)N/N=C/c1c[nH]c2ccccc12 | 12% |
| Cn1c2ccccc2c(=O)c2c(=O)n(Cc3ccco3)c(COc3ccccc3)nc21 | 39.4% (active) |
| Cc1onc(-c2c(F)cccc2Cl)c1C(=O)Nc1cccc(S(=O)(=O)N2CCCCC2)c1 | 7.98% |

| Structure (SMILES) | activation |
| --- | --- |
| COc1ccc(-c2cc(C(=O)N(C)CC(=O)Nc3ccccc3Cl)c3ccccc3n2)cc1OC | 6.79% |
| O=C(CCc1ccccc1)Nc1cccc(-c2nnc(-c3ccco3)o2)c1 | 7.95% |
| Cc1ccc(NC(=O)c2ccc(CSc3ncnc4nc[nH]c34)cc2)c(C)c1 | 3.79% |
| Cc1ccccc1NC(=O)Cc1nc(COC(=O)C(C)(C)Oc2ccc(Cl)cc2)cs1 | 10.5% |
| Cc1cc(Br)ccc1NC(=O)c1cnc(N2CCN(c3ccccn3)CC2)c2ccccc12 | 5.88% |
| O=C(OCC(=O)N(CCc1ccccc1)Cc1ccccc1)c1ccccc1[N+](=O)[O-] | 7.56% |
| C[C@@H]1CN([C@@H](C)CO)S(=O)(=O)c2ccc(C#Cc3cccc(F)c3)cc2O[C@H]1CN(C)S(=O)(=O)c1cn(C)cn1 | 9.74% |
| C[C@H](O)[C@@H]1C(=O)N2CCc3c([nH]c4c(-c5ccc6c(c5)OCO6)cccc34)[C@@H]2C[C@@H]1N(C)C(=O)c1ccco1 | 7.7% |
| O=C(NCC1CCCO1)c1cc2c([nH]c3ccccc32)c(-c2ccc(F)cc2)n1 (configuration not stated) | 3.66% |
| CSCCC(NC(=O)COc1ccccc1)C(=O)OCC(=O)c1cc2ccccc2o1 (configuration not stated) | 3.28% |
| CCOc1cc(/C=N/NC(=O)c2cc(-c3ccccc3)nc3ccccc23)ccc1O | 15.8% |
| COc1ccc(CCNC(=O)C(=O)NCC2OCCN2S(=O)(=O)c2ccc(OC)c(C)c2)cc1 (configuration not stated) | 5.42% |
| C/C(=N\Nc1ncc(Cl)cc1Cl)c1ccc(S(=O)(=O)NCc2ccco2)cc1 | -4.54% |
| O=C1c2ccccc2C(=O)N1CCC#Cc1ccc2cc(C3(O)CCCCC3)oc(=O)c2c1 | 10.5% |
| O=C(N/N=C/c1ccc(Cl)c(Cl)c1)c1ccc2nc[nH]c2c1 | 13.9% |
| COc1cc(OC)cc(C(=O)OCC(=O)Nc2sccc2C(N)=O)c1 | 16.7% |
| CCCCNc1c(-c2cccc(Sc3ccc(OC)cc3)c2)nc2ccccn12 | 6.5% |
| COc1ccc(C(=O)Nc2cccc(NC(=O)c3ccc(OC)cc3OC)n2)c(OC)c1 | 6.39% |
| Cc1cc(C(C)(C)C)oc1C(=O)N(CC(=O)NC1CCCC1)Cc1ccc(Cl)cc1 | 34.2% |
| Cc1ccc(C)c(N2CCN(C(=O)CCCCCn3c(=S)[nH]c4ccc(N5CCOCC5)cc4c3=O)CC2)c1 | 6.46% |
| CCOC(=O)C1C(c2ccc(OC)c(OC)c2)c2c([nH][nH]c2=O)CC1(C)O (configuration not stated) | 3.71% |

| Structure (SMILES) | activation |
| --- | --- |
| CSCCC(NC(=O)COc1ccccc1)C(=O)OCCOc1ccc(Br)cc1 (configuration not stated) | 4.8% |
| Cc1ccccc1OCC(=O)Nc1ccc(N2CCN(C(=O)C(C)C)CC2)c(Cl)c1 | 10.6% |
| NNC(=O)CNC(c1ccccc1)c1cc(Cl)ccc1NC(=O)c1ccccc1 (configuration not stated) | 8.83% |
| O=C(Nc1ccc(-c2nnc(-c3ccccc3)o2)cc1)c1ccc(Br)o1 | -1.1% |
| CC(C)Oc1cc(F)ccc1-c1cc(C(=O)Nc2ccc(F)cc2)[nH]n1 | 2.53% |
| CCOC(=O)C1=C(NC(=S)NC(=O)c2ccccc2)c2ccccc2CC1(C)C | 31.1% |
| Cc1cccc(C)c1NC(=O)CNC(=O)C1CCCC1 | 6.49% |
| CSc1nc(-c2ccccc2)nc(C(Cl)Cl)n1 | 2.73% |
| Cc1nc(N2CCN(c3ccccn3)CC2)c2c(C)c(C(=O)Nc3ccc(F)cc3)sc2n1 | 5.28% |
| O=C(NCc1ccc2c(c1)OCO2)c1c(-c2ccsc2)sc2ccccc12 | -1.93% |
| O=C(N/N=C/c1ccc(OC(=O)c2ccccc2Cl)cc1)c1ccc(O)cc1 | 13.1% |
| COc1ccc(-c2cc(C(=O)N(C)Cc3ccccc3)c3ccccc3n2)cc1 | 1.41% |
| O=C(CN1CCCSc2ccccc21)N1CCN(S(=O)(=O)c2cccc(F)c2)CC1 | 6.06% |
| COc1ccc(N(CC(=O)N/N=C/c2cccs2)S(=O)(=O)c2ccc(OC)c(OC)c2)cc1 | 11.5% |
| CC/C(=N/Nc1ccccc1)c1cnnc(SC)n1 | -4.06% |
| COc1ccc(NC(=O)c2cc(-c3ccc(C)o3)nc3ccccc23)cc1 | 6.61% |
| Fc1ccc(/C=N/Nc2nc(-c3cccnc3)nc3ccccc23)cc1 | 3.24% |
| COc1ccc(CCNC(=O)c2ccc(CS(=O)(=O)c3ccc(Br)cc3)o2)cc1OC | 12.3% |
| Clc1ccc(Nc2ncnc3c2nnn3Cc2ccccc2)cc1 | 6.12% |
| C=CCC[C@@H](Cc1ccc(F)cc1)C(=O)O[C@H](CNC(=O)[C@H](CC=C)CC(=O)N(CCO)Cc1ccccc1)c1ccccc1 | 2.53% |

Reference: PubChem BioAssay AID651955 (The Scripps Research Institute Molecular Screening Center, 2012)
